# In PubChem BioAssay (NCI):
# The panel holds about 83,000 compounds, 20% with a hit somewhere; the sample as a whole holds those more often.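 Compound tested at a single concentration for 48 hours in 96-well plates; a percent growth value below 10 was scored as active.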 A number with no mark means an inactive call. Activity calls are given as the source filed them.
# What was measured:
# Experiment in all cases: NCI-60 one-dose screen, 48 h (100 = growth as untreated, 0 = no growth, -100 = all killed)
# Conditions in all cases: 10 µM
# NCI-H23 lung = test system: NCI-H23 lung
# NCI-H226 lung = test system: NCI-H226 lung
# NCI-H322M lung = test system: NCI-H322M lung
# HOP-62 NSCLC = test system: HOP-62 NSCLC
# NCI-H460 lung = test system: NCI-H460 lung
# HOP-92 NSCLC = test system: HOP-92 NSCLC
# NCI-H522 lung = test system: NCI-H522 lung
# A549/ATCC NSCLC = test system: A549/ATCC NSCLC
# 786-0 renal = test system: 786-0 renal
# COLO 205 colon = test system: COLO 205 colon
# DU-145 prostate = test system: DU-145 prostate
# K-562 leukemia = test system: K-562 leukemia
# MALME-3M melanoma = test system: MALME-3M melanoma
# MDA-MB-231 breast = test system: MDA-MB-231 breast
# SF-268 CNS = test system: SF-268 CNS
# SF-295 CNS = test system: SF-295 CNS
# SF-539 CNS = test system: SF-539 CNS
# UACC-257 melanoma = test system: UACC-257 melanoma
# M14 melanoma = test system: M14 melanoma
SMILES,growth (NCI-H23 lung),growth (NCI-H226 lung),growth (NCI-H322M lung),growth (HOP-62 NSCLC),growth (NCI-H460 lung),growth (HOP-92 NSCLC),growth (NCI-H522 lung),growth (A549/ATCC NSCLC),growth (786-0 renal),growth (COLO 205 colon),growth (DU-145 prostate),growth (K-562 leukemia),growth (MALME-3M melanoma),growth (MDA-MB-231 breast),growth (SF-268 CNS),growth (SF-295 CNS),growth (SF-539 CNS),growth (UACC-257 melanoma),growth (M14 melanoma)
CC(C)Sc1nc(NC2CC2)c(C#N)c(-c2ccccc2)n1,75.5%,22.4%,77.4%,33.9%,75.1%,58.4%,60.9%,48.6%,28.5%,90.5%,86.2%,90%,104%,58.9%,61%,54.9%,42%,103%,117%
Cc1ccc(-c2nc(Nc3ccccc3C(=O)O)c3ccccc3n2)cc1,-4.11% (active),15.3%,33.8%,28.3%,-9.44% (active),-19.5% (active),33.2%,30.5%,18.7%,80.9%,19.4%,17.6%,19.6%,35.4%,11.2%,5.81% (active),21.3%,28.6%,12.6%
CN(C)c1nc(NCCNS(=O)(=O)c2ccc(C(=O)/C=C/c3ccccc3)cc2)nc(Nc2ccc(F)cc2)n1,28.8%,27.8%,44.1%,61.1%,14.9%,-12.1% (active),61.6%,45.4%,-20.6% (active),54%,26.3%,10.8%,36.5%,17.7%,32.4%,23.1%,26.7%,54.8%,5.05% (active)
CN1C(=O)N(C)C2SC(N/N=C/c3ccc(F)cc3)=NC21 (configuration not stated),63.5%,75.6%,97.4%,53.5%,32.6%,71.1%,14.7%,49.6%,50.2%,46.5%,76.3%,15%,40.1%,38.7%,52.1%,30.8%,29.3%,67.7%,23.8%
Cc1noc2c(Cc3ccc([N+](=O)[O-])cc3)nn(CC(=O)N/N=C/c3ccc(Cl)cc3)c(=O)c12,57.9%,8.93% (active),62.5%,16.9%,46.2%,-20.2% (active),69.5%,40.1%,-19.5% (active),79.3%,61.6%,72.8%,36.9%,4.43% (active),23.5%,70.1%,8.2% (active),81%,68.1%
CN1CCN(c2ccc(C(=O)/C=C/c3ccc(OC(F)F)cc3)cc2)CC1,27.8%,27.7%,70.6%,95.6%,49.2%,61.6%,83.5%,40.2%,61.6%,34.8%,57.8%,6.23% (active),84.1%,41.5%,81%,47.4%,-39.8% (active),68.7%,31.6%
N#Cc1ccc(NC(=O)CSc2ccc(-c3ccc(Br)cc3)nn2)cc1,51.3%,44.8%,76.6%,88.6%,64.6%,70.2%,52%,64.7%,80.2%,112%,88.8%,48.7%,68.8%,76.7%,62.6%,58.9%,67.2%,47.3%,63.5%
O=C1c2ccccc2C(=O)c2c1c(C(=O)c1ccc(Cl)cc1)n1c2ccc2c3ccccc3ccc21,96%,103%,113%,92.5%,109%,98.6%,93.5%,102%,110%,128%,108%,106%,101%,89.9%,105%,99.1%,88.5%,107%,107%
